According to the supplement of paper PMC10849652:
Targets with a hit are over-represented here; the source holds about 7,900 in all. About 0.6% of all pairs of compound and target were hits.

How the values were obtained:
Assay in all cases: log2 fold change, soluble protein after heating vs DMSO (PISA); higher = thermal stabilisation; K562 cells, 10 uM, 30 min; active = over 0.2 and 3.5 SD of the protein, either way, in both replicates (recomputed)
[1] = compound: C#Cc1cccc(Nc2ncnc3cc(OCCOC)c(OCCOC)cc23)c1 [erlotinib]
In short: (§1)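 Soluble protein was defined as the supernatant after 21,000xg for 90 min. It came from K562 cells at 2×10^6 cells/mL given 10 μM compound for 30 min, heated in aliquots for 3 min across 48°C-58°C, pooled, and extracted in PBS with 0.5% NP-40 at 4°C, and was quantified by TMTpro 16plex LC-MS/MS with equalised channel sums. Thermal stability against control samples, from duplicates, is reported as log2 fold change.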

[2] = compound: C/C(=N\NC(=O)C1=CC(=CC=C1)S(=O)(=O)N2CCOCC2)/C3=C(C=CC(=C3)Cl)O
In short: as §1

[3] = compound: C1=CC(=C(C=C1Cl)C2=NC3=NC=CN=C3C(=N2)NC4=CC=NC=C4)F
In short: as §1

[4] = compound: C1=CC(=CC=C1C2=NC3=C(N2)C=C(C=C3)C(=O)N)OC4=CC=C(C=C4)Cl
In short: as §1

[5] = compound: C1=CC2=C(C=CC(=C2)/C=C\3/C(=O)NC(=NCC4=CC=CS4)S3)N=C1
In short: as §1

[6] = compound: C1=CC2=NC=CN=C2C=C1/C=C/3\C(=O)NC(=O)S3
In short: as §1

[7] = compound: C1=CC=C(C=C1)C2=NC(=C(N2)C3=CC=NC=C3)C4=CC(=C(C=C4)Cl)O
In short: as §1

[8] = compound: C1=CC=C2C(=C1)C3=NNC4=CC=CC(=C43)C2=O
In short: as §1

[9] = compound: C1CCN(C1)C(=O)NC2=CC=CC(=C2)NC3=NC=C(C(=N3)NCCC4=CN=CN4)Br
In short: as §1

[10] = compound: C1CN(CCC1(CC2=CC=C(C=C2)Cl)N)C3=NC=NC4=C3C=CN4
In short: as §1

Measured: log2 fold change

TXN2 (UniProt Q99757)
UniProt Q99757, sequence (Q99757 whole entry, looked up): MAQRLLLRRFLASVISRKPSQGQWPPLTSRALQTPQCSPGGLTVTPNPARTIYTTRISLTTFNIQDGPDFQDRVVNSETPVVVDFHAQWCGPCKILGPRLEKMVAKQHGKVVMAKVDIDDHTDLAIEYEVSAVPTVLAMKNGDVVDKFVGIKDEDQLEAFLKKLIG
inactive: [1] -0.035 | [2] -0.022 | [3] 0.093 | [4] -0.032 | [5] 0.086 | [6] 0.098 | [7] -0.02 | [8] 0.029 | [9] 0.029 | [10] 0.005

UBC (UniProt P0CG48)
UniProt P0CG48, sequence (P0CG48 whole entry, looked up): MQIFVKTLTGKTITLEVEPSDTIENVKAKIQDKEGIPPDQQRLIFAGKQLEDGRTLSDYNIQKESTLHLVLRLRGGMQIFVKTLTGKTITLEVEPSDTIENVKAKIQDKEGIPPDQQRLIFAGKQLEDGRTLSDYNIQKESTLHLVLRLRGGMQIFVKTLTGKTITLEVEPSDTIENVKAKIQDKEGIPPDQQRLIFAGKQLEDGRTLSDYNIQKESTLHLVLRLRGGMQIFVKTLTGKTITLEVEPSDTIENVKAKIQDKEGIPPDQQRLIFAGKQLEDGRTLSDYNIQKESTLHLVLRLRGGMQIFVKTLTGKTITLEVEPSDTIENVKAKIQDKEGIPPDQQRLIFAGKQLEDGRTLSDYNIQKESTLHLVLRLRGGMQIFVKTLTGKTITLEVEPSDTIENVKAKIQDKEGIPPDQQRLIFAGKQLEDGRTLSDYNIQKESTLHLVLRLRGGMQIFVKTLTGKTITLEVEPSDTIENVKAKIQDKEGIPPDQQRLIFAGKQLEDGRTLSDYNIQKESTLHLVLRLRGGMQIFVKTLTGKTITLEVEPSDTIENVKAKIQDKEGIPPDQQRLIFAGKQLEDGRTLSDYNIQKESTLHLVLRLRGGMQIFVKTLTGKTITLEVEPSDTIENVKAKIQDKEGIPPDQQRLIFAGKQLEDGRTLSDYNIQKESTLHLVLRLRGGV
inactive: [1] -0.007 | [2] -0.021 | [3] -0.004 | [4] 0.011 | [5] 0.024 | [6] -0.044 | [7] -0.054 | [8] 0.009 | [9] 0.043 | [10] -0.041

U2AF2 (UniProt P26368)
UniProt P26368, sequence (P26368 whole entry, looked up): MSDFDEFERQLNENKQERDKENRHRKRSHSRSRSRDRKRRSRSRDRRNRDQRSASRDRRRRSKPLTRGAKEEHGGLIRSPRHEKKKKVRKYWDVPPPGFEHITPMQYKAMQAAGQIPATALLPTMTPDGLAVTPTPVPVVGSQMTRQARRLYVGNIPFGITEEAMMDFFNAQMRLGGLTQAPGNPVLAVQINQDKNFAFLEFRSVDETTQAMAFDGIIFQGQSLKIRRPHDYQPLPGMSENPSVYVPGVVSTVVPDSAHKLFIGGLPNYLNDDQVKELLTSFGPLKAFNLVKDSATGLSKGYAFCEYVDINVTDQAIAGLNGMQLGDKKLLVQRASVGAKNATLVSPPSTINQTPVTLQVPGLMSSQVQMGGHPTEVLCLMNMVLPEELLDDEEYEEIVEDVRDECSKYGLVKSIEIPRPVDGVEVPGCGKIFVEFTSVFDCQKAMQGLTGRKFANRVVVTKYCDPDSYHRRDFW
inactive: [1] 0.012 | [2] 0.045 | [3] -0.013 | [4] 0.029 | [5] -0.045 | [6] -0.004 | [7] 0.012 | [8] -0.048 | [9] -0.026 | [10] -0.074

WASHC5 (UniProt Q12768)
UniProt Q12768, sequence (Q12768 whole entry, looked up): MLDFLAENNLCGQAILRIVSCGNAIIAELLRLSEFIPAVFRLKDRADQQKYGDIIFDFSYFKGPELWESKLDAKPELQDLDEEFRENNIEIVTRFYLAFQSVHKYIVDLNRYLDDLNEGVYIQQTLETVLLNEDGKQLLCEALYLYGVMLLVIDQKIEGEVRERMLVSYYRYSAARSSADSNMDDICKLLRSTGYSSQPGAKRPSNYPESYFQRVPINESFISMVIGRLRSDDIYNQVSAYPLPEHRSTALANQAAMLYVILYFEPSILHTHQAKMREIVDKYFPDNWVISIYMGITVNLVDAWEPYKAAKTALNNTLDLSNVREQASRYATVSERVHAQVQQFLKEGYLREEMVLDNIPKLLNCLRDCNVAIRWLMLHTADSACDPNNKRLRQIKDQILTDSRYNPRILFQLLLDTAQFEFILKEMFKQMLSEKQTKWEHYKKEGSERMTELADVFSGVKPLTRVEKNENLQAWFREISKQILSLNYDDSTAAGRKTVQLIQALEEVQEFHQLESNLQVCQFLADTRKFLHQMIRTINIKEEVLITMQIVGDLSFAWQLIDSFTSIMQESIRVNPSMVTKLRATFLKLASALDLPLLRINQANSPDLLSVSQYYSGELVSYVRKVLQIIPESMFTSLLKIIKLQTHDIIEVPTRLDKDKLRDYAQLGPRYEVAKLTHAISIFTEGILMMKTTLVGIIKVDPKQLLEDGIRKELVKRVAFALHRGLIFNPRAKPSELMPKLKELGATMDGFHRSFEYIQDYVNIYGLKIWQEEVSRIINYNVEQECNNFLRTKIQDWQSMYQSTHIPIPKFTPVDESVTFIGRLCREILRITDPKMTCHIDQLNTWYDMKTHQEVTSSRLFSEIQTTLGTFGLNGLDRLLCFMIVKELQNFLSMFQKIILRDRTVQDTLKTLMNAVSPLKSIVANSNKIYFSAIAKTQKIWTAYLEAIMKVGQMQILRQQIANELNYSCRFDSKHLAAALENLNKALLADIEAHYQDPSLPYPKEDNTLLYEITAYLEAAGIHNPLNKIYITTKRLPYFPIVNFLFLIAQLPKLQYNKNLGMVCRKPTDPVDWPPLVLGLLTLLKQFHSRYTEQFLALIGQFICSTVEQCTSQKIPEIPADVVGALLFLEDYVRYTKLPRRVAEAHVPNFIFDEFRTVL
inactive: [1] 0.019 | [2] 0.084 | [3] -0.061 | [4] -0.004 | [5] 0.088 | [6] -0.058 | [7] 0.04 | [8] 0.018 | [9] 0.002 | [10] 0.002

UCHL5 (UniProt Q9Y5K5)
UniProt Q9Y5K5, sequence (Q9Y5K5 whole entry, looked up): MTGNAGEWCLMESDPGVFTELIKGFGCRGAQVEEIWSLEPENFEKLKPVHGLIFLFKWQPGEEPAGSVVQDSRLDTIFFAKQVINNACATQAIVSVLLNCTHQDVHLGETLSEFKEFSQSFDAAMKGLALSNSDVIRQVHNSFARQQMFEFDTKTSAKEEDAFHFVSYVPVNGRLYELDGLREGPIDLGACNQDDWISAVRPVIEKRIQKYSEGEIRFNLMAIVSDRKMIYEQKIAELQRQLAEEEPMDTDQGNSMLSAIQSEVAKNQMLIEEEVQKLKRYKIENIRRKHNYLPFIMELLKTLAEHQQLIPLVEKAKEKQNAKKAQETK
inactive: [1] -0.018 | [2] 0.094 | [3] 0.005 | [4] -0.024 | [5] 0.036 | [6] 0.008 | [7] 0.02 | [8] 0.03 | [9] -0.001 | [10] -0.01

UTP3 (UniProt Q9NQZ2)
UniProt Q9NQZ2, sequence (Q9NQZ2 whole entry, looked up): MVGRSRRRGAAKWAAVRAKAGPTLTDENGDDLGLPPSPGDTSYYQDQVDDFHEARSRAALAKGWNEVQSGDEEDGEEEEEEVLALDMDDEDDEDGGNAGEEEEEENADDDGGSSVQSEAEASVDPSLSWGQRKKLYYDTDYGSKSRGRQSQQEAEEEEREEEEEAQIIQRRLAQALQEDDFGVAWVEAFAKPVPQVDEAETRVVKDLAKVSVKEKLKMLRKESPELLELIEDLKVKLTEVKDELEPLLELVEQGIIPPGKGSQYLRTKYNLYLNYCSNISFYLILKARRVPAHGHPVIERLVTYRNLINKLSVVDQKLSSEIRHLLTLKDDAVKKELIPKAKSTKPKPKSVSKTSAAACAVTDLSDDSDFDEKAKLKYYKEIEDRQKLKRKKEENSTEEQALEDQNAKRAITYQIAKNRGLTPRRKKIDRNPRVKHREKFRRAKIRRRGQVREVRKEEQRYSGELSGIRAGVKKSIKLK
inactive: [1] -0.098 | [2] -0.076 | [3] -0.748 | [4] 0.063 | [5] -0.068 | [6] 0 | [7] -0.255 | [8] -0.004 | [9] 0.006 | [10] -0.203

TRAPPC11 (UniProt Q7Z392)
UniProt Q7Z392, sequence (Q7Z392 whole entry, looked up): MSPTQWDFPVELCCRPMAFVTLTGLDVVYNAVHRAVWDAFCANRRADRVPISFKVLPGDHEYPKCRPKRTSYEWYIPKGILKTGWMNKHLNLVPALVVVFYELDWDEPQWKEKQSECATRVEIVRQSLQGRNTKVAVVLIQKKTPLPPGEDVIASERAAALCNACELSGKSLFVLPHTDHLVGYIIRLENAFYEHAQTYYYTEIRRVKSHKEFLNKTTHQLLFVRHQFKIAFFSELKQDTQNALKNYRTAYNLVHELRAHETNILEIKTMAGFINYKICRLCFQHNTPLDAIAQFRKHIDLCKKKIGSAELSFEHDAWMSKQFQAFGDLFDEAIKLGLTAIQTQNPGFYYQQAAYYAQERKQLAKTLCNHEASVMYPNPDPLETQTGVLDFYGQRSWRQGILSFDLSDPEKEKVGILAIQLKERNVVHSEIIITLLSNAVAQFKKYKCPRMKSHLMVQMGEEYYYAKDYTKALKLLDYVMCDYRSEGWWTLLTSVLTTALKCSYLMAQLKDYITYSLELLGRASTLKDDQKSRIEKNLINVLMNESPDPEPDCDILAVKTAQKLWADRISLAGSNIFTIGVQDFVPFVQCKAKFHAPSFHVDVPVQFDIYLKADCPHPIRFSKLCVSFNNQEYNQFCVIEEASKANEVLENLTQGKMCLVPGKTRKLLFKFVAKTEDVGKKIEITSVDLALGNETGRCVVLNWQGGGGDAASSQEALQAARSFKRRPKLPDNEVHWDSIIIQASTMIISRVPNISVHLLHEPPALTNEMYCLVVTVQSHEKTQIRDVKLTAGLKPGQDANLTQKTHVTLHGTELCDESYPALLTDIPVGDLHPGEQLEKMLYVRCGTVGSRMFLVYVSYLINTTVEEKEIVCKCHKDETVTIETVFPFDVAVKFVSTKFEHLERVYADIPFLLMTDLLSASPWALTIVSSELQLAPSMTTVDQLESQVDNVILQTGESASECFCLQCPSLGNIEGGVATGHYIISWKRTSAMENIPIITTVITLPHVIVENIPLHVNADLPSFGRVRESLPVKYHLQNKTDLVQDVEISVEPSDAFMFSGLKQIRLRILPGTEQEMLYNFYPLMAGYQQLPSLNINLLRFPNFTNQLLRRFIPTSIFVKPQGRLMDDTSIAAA
inactive: [1] 0.044 | [2] 0.136 | [3] -0.027 | [4] 0.017 | [5] 0.105 | [6] 0.059 | [7] 0.027 | [8] 0.062 | [9] -0.019 | [10] -0.001

TMEM192 (UniProt Q8IY95)
UniProt Q8IY95, sequence (Q8IY95 whole entry, looked up): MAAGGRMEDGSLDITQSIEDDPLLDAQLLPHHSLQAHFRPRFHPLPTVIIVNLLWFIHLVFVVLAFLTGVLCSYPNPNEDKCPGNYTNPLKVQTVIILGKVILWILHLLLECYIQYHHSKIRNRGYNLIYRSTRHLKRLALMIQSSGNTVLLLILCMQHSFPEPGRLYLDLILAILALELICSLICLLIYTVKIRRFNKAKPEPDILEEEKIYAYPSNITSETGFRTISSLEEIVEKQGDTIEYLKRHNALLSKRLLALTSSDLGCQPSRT
inactive: [1] 0.044 | [2] -0.017 | [3] 0.011 | [4] -0.008 | [5] -0.011 | [6] 0.067 | [7] 0.011 | [8] -0.017 | [9] 0.039 | [10] 0.038
